Experimental data reported in PubChem BioAssay.

Test: resazurin metabolic signal in HepG2 cells – cell-based, resazurin fluorescence, 24 h, PK04 Diversity Set, profiling panel (AID 1172); further: test concentration not given here
Details: HepG2 viability, higher = more signal
Work on `COc1cc(OC)c(C(O)C2C=CC3C(=O)NC(=O)C3N2Nc2ccccn2)cc1Br` (stereo unspecified) yielded a z-score of -0.455.
`C=CCNC(=O)[C@@H]1[C@H]2C(=O)O[C@H](c3ccccc3)[C@H](c3ccccc3)N2[C@H](c2ccc(OCCO)cc2)[C@@]12C(=O)N(C(=O)OCCOC)c1ccc(C#CCC(C(=O)OC)C(=O)OC)cc12` gave a z-score of -0.185.
Work on `COC(=O)c1c(CC[C@@H](CO)NC(=O)NCCc2c[nH]c3ccccc23)oc(C(=O)Cc2ccccc2)c1C(=O)OC` yielded a z-score of 1.35.
For `O=C(O)[C@H](Cc1ccccc1)n1cc(-c2ccccc2)nn1`, the z-score was 0.562.
Compound `CC(C)NC(=O)[C@@]1(Cc2ccccc2I)c2ccccc2C(=O)N(Cc2ccccc2Cl)[C@H]1c1ccc(CO)cc1` has a z-score of -0.344.
`CC(C)=CCCC(C)=CC(O)C1C=CC2C(=O)N(c3ccccc3)C(=O)C2N1Nc1ccc(C(C)C)cc1` (stereo unspecified) showed a z-score of -0.307.
With `[N-]=[N+]=NCc1ccccc1[C@H]1OC(c2ccc(OCCCO)cc2)=N[C@@]1(Cc1ccccc1)C(=O)N1CCCCC1` the z-score was 0.804.
`CC(C)N1CC=CC23O[C@@H]4C=CCOC(=O)[C@@H]4[C@H]2C(=O)N(CCCCCO)[C@@H]3C1=O` (stereo partly specified) showed a z-score of 0.413.
With `CCOC(=O)[C@H]1C/C=C/C[C@H](C(=O)OCC)C(=O)O[C@H]2[C@@H](OC)O[C@H](CO)[C@@H](OC(=O)c3ccc(Br)cc3)[C@@H]2OC1=O` the z-score was -0.349.
`O=C(O)[C@H]1C[C@H]2C(=O)N3CCC[C@H]3C(=O)N2[C@H]1c1ccc(O)cc1` gave a z-score of 0.684.
In the case of `[N-]=[N+]=Nc1ccccc1C[C@@]1(C(=O)N2CCCCC2)N=C(c2ccc(OCCCO)cc2)O[C@@H]1c1ccccc1N=[N+]=[N-]`, the z-score is reported as -0.45.
In the case of `CCOC(=O)C1=CC[C@@H](c2ccccc2)N(S(=O)(=O)c2ccc(C)cc2)[C@H]1c1ccc(CC)cc1`, the z-score is reported as 0.963.
`O=C1[C@H]2C=C(Br)[C@H](C[C@@H]2OCCCCCCO)[C@@]12CO2` gave a z-score of -0.629.
For `COc1cc2c(cc1O)C(c1cccs1)N(Cc1ccc([N+](=O)[O-])o1)CC2` (stereo unspecified), the z-score was -0.302.
In the case of `CCCNC(=O)[C@@]1(Sc2ccc(C)cc2)CC(=O)N(Cc2ccccc2C(F)(F)F)[C@@H]1c1ccc(CO)cc1I`, the z-score is reported as -0.103.
Work on `O=C1OCCC=C[C@H]2OC34C=CCN(Cn5nnc6ccccc65)C(=O)[C@H]3N(CCO)C(=O)[C@@H]4C12` (stereo partly specified) yielded a z-score of 1.02.
Compound `C=CCNC(=O)[C@@H]1[C@H]2C(=O)O[C@H](c3ccccc3)[C@H](c3ccccc3)N2[C@H](c2ccc(OCCO)cc2)[C@@]12C(=O)N(C(=O)OCCOC)c1ccc(C#CCNC(N)=O)cc12` has a z-score of -1.09.
With `CCCC1(C(=O)OC)C=C2C(=C(c3ccccc3)C(=O)C2C)CN1` (stereo unspecified) the z-score was -0.913.
In the case of `O=C1O[C@@H](c2ccccc2)[C@@H](c2ccccc2)N2[C@@H](c3ccc(OCCO)cc3)[C@]3(C(=O)Nc4ccc(C#CCCO)cc43)[C@@H](C(=O)NC[C@H](O)c3ccccc3)[C@H]12`, the z-score is reported as 0.148.
`COc1ccc(CCNC(=O)[C@@]2(c3ccc([N+](=O)[O-])cc3)CC(=O)N(CC34CC5CC(CC(C5)C3)C4)[C@@H]2c2ccc(CO)cc2I)cc1` gave a z-score of -1.49.
In the case of `COc1ccc([C@H]2C[C@H]3C(Br)=C[C@@]2(CO)C(=O)[C@]32CO2)cc1`, the z-score is reported as 0.231.
In the case of `O=C(NC1CC1)[C@@H]1c2ccccc2C(=O)N(Cc2cc(F)cc(C(F)(F)F)c2)[C@H]1c1ccc(CO)cc1`, the z-score is reported as 0.672.
`COC(=O)[C@@]1(Cc2ccc(OC)cc2)[C@H]2c3cc(C(=O)N4CCCC4)n(CCCNc4ncc(C(F)(F)F)cc4Cl)c3C[C@H]2CN1C(=O)c1ccccc1` showed a z-score of 0.808.
`CO[C@H]1O[C@H](CO)[C@@H](OC(=O)Nc2ccc(Oc3ccccc3)cc2)[C@H](OC(=O)Nc2ccc3c(c2)OCO3)[C@@H]1OC(=O)Nc1ccc2c(c1)OCO2` showed a z-score of -1.01.
With `C=C(CCCC)/C(=C/C[C@H](OC(C)=O)c1ccccc1OCCO)c1cnc2ccccc2c1` the z-score was -0.671.
In the case of `CC(C)(C)OC(=O)CC[C@@]1(C(=O)N2CCCCC2)N=C(c2ccc(OCCCO)cc2)O[C@@H]1c1ccccc1`, the z-score is reported as 0.426.
In the case of `O=C(CS)NCCCCCNC(=O)[C@@H]1C[C@@H]2C(=O)NCC(=O)N2[C@@H]1c1ccc(O)cc1`, the z-score is reported as -0.701.
With `CCCCN1CC=CC23O[C@@H]4/C=C\CCCOC(=O)C4[C@H]2C(=O)N(CCCCCO)[C@@H]3C1=O` (stereo partly specified) the z-score was 0.641.
Work on `COc1ccc(C(=O)Nc2cccc(CN3C(=O)[C@]4(O[C@H](CCn5cc(CCO)nn5)[C@@H]([Si](C)(C)c5ccc(OC)cc5)[C@@H]4C)c4ccccc43)c2)cc1` yielded a z-score of -6.31.
With `Cc1ccc(S[C@]2(C(=O)NCC(C)C)CC(=O)N(Cc3cc(C(F)(F)F)cc(C(F)(F)F)c3)[C@@H]2c2ccc(CO)cc2)cc1` the z-score was -0.0834.
In the case of `[N-]=[N+]=NCc1ccccc1[C@@H]1OC(c2ccc(OCCCO)cc2)=N[C@]1(CCS(=O)(=O)c1ccccc1)C(=O)N1CCOCC1`, the z-score is reported as -0.0512.
`CS(=O)(=O)CCOC(=O)C1=CC(CCCO)=CC(C2CC2)N(Cc2cc3c(cc2Br)OCO3)C=C1C(=O)OCCS(C)(=O)=O` (stereo unspecified) gave a z-score of 0.0423.
Work on `C=CC[C@]12N=C(c3ccc(OCCCO)cc3)O[C@H]1c1ccccc1N(CCS(=O)(=O)c1ccccc1)C2=O` yielded a z-score of 1.49.
`CC1CC/C=C\[C@H]2OC34C=CCN(Cn5nnc6ccccc65)C(=O)[C@H]3N(CCCCCO)C(=O)[C@@H]4C2C(=O)O1` (stereo partly specified) showed a z-score of 0.786.
Compound `C#CCN(C/C=C/c1ccccc1)[C@H](CO)c1ccccc1` has a z-score of -0.832.
With `O=C1N(CCS(=O)(=O)c2ccccc2)c2ccccc2[C@@H]2OC(c3ccc(OCCCO)cc3)=N[C@]12Cc1ccccc1` the z-score was 0.292.
